These results are taken from the antibiotic and cytotoxicity screens of Wong et al. (2023).

About 3,300 (8.5%) of roughly 39,000 compounds were called active. What follows is part of a selection rich in actives, with near analogues and random picks from the rest.

This experiment deals with HepG2. The experiment is described as follows: cytotoxicity call (relative viability < 0.9). To be noted: 10 µM.
`Cc1ccc(-c2ccc3c(c2)O[C@@H](CN(C)C(=O)NC(C)C)[C@H](C)CN([C@@H](C)CO)S3(=O)=O)cc1`: the cytotoxicity call was “inactive”. As for `Cn1nc(CNc2ncccn2)c2c1CNCC2`, the entry is “inactive”; as for `COc1cccc(S(=O)(=O)Nc2ccc3c(c2)[C@H]2C[C@H](CC(=O)NC4CCCCC4)O[C@H](CO)[C@H]2O3)c1`, “inactive”. The result for `C[C@H](CO)N1C[C@H](C)[C@H](CN(C)Cc2ccc(C(=O)O)cc2)Oc2c(NC(=O)Nc3ccc(C(F)(F)F)cc3)cccc2C1=O` reads “inactive”; that for `C[C@H]1CN([C@@H](C)CO)C(=O)c2cccc(NC(=O)Nc3ccc4c(c3)OCO4)c2O[C@@H]1CN(C)Cc1ccc(C(=O)Nc2ccccc2N)cc1`, “inactive”; that for `Cc1ccc(S(=O)(=O)N(C)C[C@H]2OCCCC[C@H](C)Oc3ccc(NS(=O)(=O)c4ccc(Cl)cc4)cc3C(=O)N([C@H](C)CO)C[C@H]2C)cc1`, “inactive”. As for `COC(=O)N[C@H](C(=O)N1CC2(CC2)C[C@H]1c1nc(-c2ccc3c(c2)C(F)(F)c2cc(-c4ccc5nc([C@@H]6[C@H]7CC[C@H](C7)N6C(=O)[C@@H](NC(=O)OC)C(C)C)[nH]c5c4)ccc2-3)c[nH]1)C(C)C`, the entry is “inactive”. Turning to `COc1ccc(NC(=O)Nc2ccc3c(c2)C(=O)N([C@H](C)CO)C[C@@H](C)[C@@H](CN(C)Cc2ccc(Cl)c(Cl)c2)O3)cc1`, the cytotoxicity call is “inactive”.

Turning to `COc1ccc(CNC(=O)c2cc3c(c(-c4cccc(-c5ccc(C#N)cc5)c4)n2)[C@@H](CCO)N([S@](=O)C(C)(C)C)C3)cc1`, the cytotoxicity call was “inactive”. As for `Nc1ccn([C@@H]2O[C@H](CO)[C@H](O)[C@@H]2O)c(=O)n1`, the cytotoxicity call was “inactive”. As for `Cc1noc(C)c1NC(=O)Nc1ccc2c(c1)C(=O)N([C@H](C)CO)C[C@@H](C)[C@H](CN(C)Cc1ccc(C(F)(F)F)cc1)O2`, the entry is “inactive”; as for `C[C@H]1CN([C@@H](C)CO)C(=O)c2cc(NC(=O)Cn3cnnn3)ccc2O[C@H]1CN(C)CC1CCCCC1`, “inactive”; as for `C[C@@H]1CCCCO[C@H](CN(C)C(=O)Cc2ccccc2)[C@@H](C)CN([C@H](C)CO)C(=O)c2cc(NC(=O)Nc3ccc4c(c3)OCO4)ccc2O1`, “inactive”.

`COc1cc2c(cc1OC)C(=O)OC2`: the cytotoxicity call was “inactive”. As for `Cc1noc(C)c1S(=O)(=O)Nc1ccc2c(c1)CC(=O)N([C@H](C)CO)C[C@H](C)[C@H](CN(C)C(=O)Nc1ccccc1)O2`, the entry is “inactive”. The result for `COc1ccc(S(=O)(=O)N(C)C[C@@H]2OCCCC[C@@H](C)Oc3ccc(NC(=O)CCC(F)(F)F)cc3C(=O)N([C@@H](C)CO)C[C@@H]2C)cc1` reads “inactive”; that for `CCNC(=O)C[C@H]1CC[C@H](NC(=O)C2CC2)[C@H](CO)O1`, “inactive”; that for `COc1ccc(S(=O)(=O)Nc2ccc3c(c2)C(=O)N([C@@H](C)CO)C[C@H](C)[C@H](CN(C)C(=O)Nc2cccc4ccccc24)OCCCC[C@@H](C)O3)cc1`, “inactive”. With `C[C@@H]1CCCCO[C@H](CN(C)C(=O)Nc2cccc3ccccc23)[C@H](C)CN([C@H](C)CO)C(=O)c2cc(NS(C)(=O)=O)ccc2O1`, the cytotoxicity call is “active”. The result for `C[C@H]1CN([C@@H](C)CO)C(=O)Cc2cc(NS(=O)(=O)c3ccccc3)ccc2O[C@H]1CN(C)Cc1ccc(Cl)c(Cl)c1` reads “inactive”; that for `O=C1C[C@H](N2C(=O)CCC2=O)[C@@H]2CO[C@@H]1O2`, “inactive”. For the compound `C[C@H]1CN([C@@H](C)CO)S(=O)(=O)c2ccc(C#Cc3cccc(F)c3)cc2O[C@H]1CN(C)CC1CC1`, the cytotoxicity call was “inactive”.

`COc1ccc(NC(=O)N(C)C[C@@H]2OCCCC[C@H](C)Oc3ccc(NC(=O)c4ccncc4)cc3C(=O)N([C@@H](C)CO)C[C@H]2C)cc1`: the cytotoxicity call was “inactive”. The result for `C[C@@H]1CCCCO[C@H](CN(C)C(=O)Nc2cccc3ccccc23)[C@H](C)CN([C@H](C)CO)C(=O)c2cc(NS(=O)(=O)c3ccc(F)cc3)ccc2O1` reads “active”; that for `C[C@@H]1CCCCO[C@H](CN(C)C(=O)Nc2ccc(F)cc2)[C@@H](C)CN([C@H](C)CO)C(=O)c2cc(NS(=O)(=O)c3ccc(Cl)cc3)ccc2O1`, “inactive”. As for `C[C@@H]1CCCCO[C@@H](CN(C)S(=O)(=O)c2ccc(Cl)cc2)[C@@H](C)CN([C@@H](C)CO)C(=O)c2cc(NC(=O)Nc3cccc4ccccc34)ccc2O1`, the entry is “active”. The result for `Cl.Cl.OCCN1CCN(CCCN2c3ccccc3Sc3ccc(C(F)(F)F)cc32)CC1` reads “active”; that for `COc1ccc(NC(=O)Nc2ccc3c(c2)C(=O)N([C@@H](C)CO)C[C@@H](C)[C@@H](CN(C)Cc2ccc4c(c2)OCO4)OCCCC[C@@H](C)O3)cc1`, “inactive”; that for `C[C@@H]1CN([C@@H](C)CO)C(=O)c2cc(NC(=O)Nc3cccc4ccccc34)ccc2O[C@@H](C)CCCCO[C@H]1CN(C)Cc1ccccc1`, “active”. With `C[C@H](CO)N1C[C@H](C)[C@H](CN(C)C(=O)c2ccccn2)Oc2cc(C#Cc3ccc(F)cc3)ccc2S1(=O)=O`, the cytotoxicity call is “inactive”. As for `COc1ccc(NC(=O)Nc2ccc3c(c2)C(=O)N([C@H](C)CO)C[C@@H](C)[C@@H](CN(C)S(=O)(=O)c2ccc(F)cc2)OCCCC[C@H](C)O3)cc1`, the entry is “inactive”; as for `Cc1ccc(OCc2ccc(Cl)cc2)c(C(C)(C)C)c1`, “inactive”. As for `C[C@@H]1CN([C@H](C)CO)S(=O)(=O)c2ccc(-c3ccc(C(=O)N(C)C)cc3)cc2O[C@H]1CN(C)C(=O)Cc1ccccn1`, the entry is “inactive”; as for `CCCN(C)C[C@@H]1OCCCC[C@@H](C)Oc2ccc(NC(=O)Nc3c(C)noc3C)cc2C(=O)N([C@H](C)CO)C[C@@H]1C`, “inactive”; as for `C[C@H]1CN([C@@H](C)CO)C(=O)Cc2cc(NS(=O)(=O)c3ccc(Cl)cc3)ccc2O[C@@H]1CN(C)Cc1ccc(C(F)(F)F)cc1`, “active”. The result for `C[C@@H]1CN([C@@H](C)CO)C(=O)Cc2cc(NC(=O)Nc3ccc(C(F)(F)F)cc3)ccc2O[C@@H]1CN(C)Cc1ccc(-c2ccccc2)cc1` reads “active”; that for `COc1cc2c(cc1OC)CN(CCc1ccc(-n3nnc(-c4cc(OC)c(OC)cc4NC(=O)c4cc(=O)c5ccccc5o4)n3)cc1)CC2`, “inactive”. Turning to `O=C(C[C@@H]1CC[C@H]2[C@@H](COC[C@H](O)CN2Cc2cc(F)ccc2F)O1)N[C@H]1CCN(Cc2ccccc2)C1`, the cytotoxicity call is “inactive”. For `C[C@@H]1O[C@@H](O[C@@H]2C=C(CO)[C@H]3[C@H](O[C@@H]4O[C@H](CO)[C@@H](O)[C@H](O)[C@H]4O)OC=C[C@H]32)[C@H](O)[C@H](O)[C@H]1OC(=O)/C=C/c1ccccc1`, the cytotoxicity call is “inactive”. The result for `O=C(Nc1ccno1)NN1CCOCC1` reads “inactive”.

On to `C[C@@H]1CN([C@H](C)CO)C(=O)c2cc(NS(=O)(=O)c3ccc(F)cc3)ccc2O[C@@H](C)CCCCO[C@H]1CN(C)S(=O)(=O)c1ccc(Cl)cc1`, for which the cytotoxicity call was “inactive”. As for `O=C1O[C@H](c2ccccc2)[C@H](c2ccccc2)N2[C@H]1[C@@H](C(=O)N1CCCCCCC1)[C@]1(C(=O)Nc3ccc(C#CC4=CCCCC4)cc31)[C@H]2c1ccc(O)cc1`, the entry is “inactive”.
